Measured values: PubChem BioAssay (NCATS)
Values joined by “and” are separate entries in the source; they are usually repeats but may differ in a detail not shown here. Equal values may be shown once. Results filed as inconclusive are left out. Active and inactive are the calls of the source. Unless noted, calls follow the shape of the dose curve; as a rule, active = well fitted curve in the direction sought with a large enough effect; inconclusive = small, poorly fitted or top-dose-only effect, or another doubt; inactive = no such curve, though single readings can be large; an effect the other way counts as inactive or inconclusive.

Assays:
[1] = qHTS assay for small molecule agonists of the antioxidant response element (ARE) signaling pathway measured by Nrf2-dependant transcriptional activity (AID 720636; active = well fitted curve in the direction sought with a large enough effect in the repeat runs; an effect the other way counts as inactive or inconclusive; also: % of control where 0% means no effect)
Summary of the method: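 Quantitative HTS format in HepG2 cells stably expressing an ARE-luciferase reporter; 16 hr compound treatment at 37 C, luciferase signal detected with ONE-Glo.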

[2] = qHTS assay for small molecule agonists of the antioxidant response element (ARE) signaling pathway measured by Nrf2-dependant transcriptional activity - cell viability counter screen (AID 720653; active = well fitted curve in the direction sought with a large enough effect in the repeat runs; an effect the other way counts as inactive or inconclusive; also: potency is read from the fitted curve at half-maximal effect; as to max response: % is scaled to controls: 0 for no effect and ±100 for the full control effect); conditions: ARE-bla HepG2 viability, CellTiter-Glo ATP luminescence, 16 h; max response: stronger effect = lower value
Summary of the method: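 ARE-bla HepG2 cells treated with compounds for 16 h at 37C; this counter screen measures viability as intracellular ATP by CellTiter-Glo luminescence after 30 min at room temperature.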

[3] = qHTS Assay for Identifying Gametocytocidal Compounds (AID 743244);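 also: % is scaled to controls: 0 for no effect and ±100 for the full control effect; actives lower the fluorescent signal which means gametocytes are killed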; conditions: P. falciparum 3D7 stage III-V gametocytes, alamarBlue, 72 h; max response: stronger effect = lower value
Summary of the method: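 3D7 gametocytes, stages III–V, 20,000/well; cpd 72 h, 37 °C/5% CO2; + alamarBlue 24 h; fluor. Ex 525/Em 598.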

[4] = qHTS assay for cell viability of HEK293 cells (AID 743288); conditions: ATP luminescence (CellTiter-Glo), 18 h; max response: stronger effect = lower value; also: nearly all actives have a fitted effect of over 50% in size; also: potency is read from the fitted curve at half-maximal effect; as to max response: % is scaled to controls: 0 for no effect and ±100 for the full control effect
Summary of the method: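 Parental HEK293 cells, 2,000 per well, preincubated at least 5 h at 37 C, then exposed to compounds in DMSO for 18 h at 37 C. Viability by CellTiter-Glo ATP luminescence after 30 min at room temperature.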

[5] = qHTS assay for cell viability of the p53RE-bla HCT-116 cell line (AID 743292); also: % is scaled to controls: 0 for no effect and ±100 for the full control effect; nearly all actives have a fitted effect of over 55% in size
Summary of the method: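 Viability of compound-treated p53RE-bla HCT-116 cells is taken from ATP-dependent luciferase luminescence. Treatment lasts 16 h at 37 C after a 5 h settling period; detection follows 30 min at room temperature.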

[6] = target: Arylsulfatase A (Homo sapiens) (UniProt P15289); assay: qHTS screen for enhancers of Arylsulfatase A (ASA1): LOPAC Validation Assay (AID 720538)
Summary of the method: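 SV40-transformed fibroblasts from an MLD patient (ASA-I179S) were treated with compound for 48 h at 37 C. They were then lysed with 0.5 mM pNCS substrate (final) for 14 h at room temperature and stopped with NaOH; signal read by fluorescence (Ex 525/Em 598 nm), with increase denoting enhanced activity.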

[7] = qHTS profiling of the MIPE4 collection as inhibitors of Plasmodium falciparum (3D7) proliferation (AID 743344; call rule not given here;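 also: scaled between DMSO vehicle wells and 0.29 µM artemisinin as full inhibition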); conditions: P. falciparum 3D7 in erythrocytes, SYBR Green DNA fluorescence, 72 h; at 28.5 µM (top of the series) unless noted
Summary of the method: (§1)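 Erythrocytes infected with P. falciparum (0.3% parasitemia, 2.5% hematocrit) incubated with compounds 72 h at 37 C, 5% CO2. Lysis with saponin/Triton buffer containing SYBR Green I, overnight at room temperature in the dark; DNA fluorescence (485/535 nm) normalised to 0.29 uM artemisinin and DMSO.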

[8] = qHTS profiling of the MIPE4 collection as inhibitors of Plasmodium falciparum (DD2) proliferation (AID 743345; call rule not given here); conditions: P. falciparum Dd2 in erythrocytes, SYBR Green DNA, 72 h; at 28.5 µM (top of the series) unless noted
Summary of the method: as §1

[9] = qHTS profiling of the MIPE4 collection as inhibitors of Plasmodium falciparum (DD2) proliferation (Rep 2) (AID 743346; call rule not given here); conditions: P. falciparum Dd2 in erythrocytes, SYBR Green DNA, 72 h; at 28.5 µM (top of the series) unless noted
Summary of the method: as §1

[10] = qHTS profiling of the MIPE4 collection as inhibitors of Plasmodium falciparum (HB3) proliferation (AID 743347; call rule not given here;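 also: plate controls were DMSO vehicle wells for no effect and artemisinin wells for full effect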); conditions: P. falciparum HB3 in erythrocytes, SYBR Green DNA, 72 h; at 28.5 µM (top of the series) unless noted
Summary of the method: as §1

[11] = target: T1, Hexokinase-4 (Homo sapiens) + Glucokinase regulatory protein (Homo sapiens) (UniProt P35557+Q14397); assay: qHTS assay for inhibitors of recombinant human GCK-GKRP interaction: Diaphorase-coupled assay (AID 743205)
Summary of the method: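 Compounds pre-incubated 20 min with substrate, then 10 nM GST-GCK with 10 nM FLAG-GKRP added. GCK activity coupled via G6PDH and diaphorase to resorufin (5 mM glucose, 0.4 mM ATP, 0.15 mM NADP+, pH 7.6), read kinetically over 30 minutes at Ex 525/Em 590 nm.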

[12] = qHTS for compounds that reverse cellular toxicity of Amyloid beta (A-beta) peptide in yeast: LOPAC Validation Assay (AID 720559);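 also: plate controls were DMSO for no effect and equimolar ferric chloride plus clioquinol rescue for full effect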
Summary of the method: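 Yeast expressing toxic A-beta grown with pinned compounds at 30 C for 48 hr. Growth measured as absorbance at 600 nm; data normalized to DMSO and to an equimolar FeCl3/clioquinol mixture as positive control.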

[13] = qHTS for Activators of Parkin Expression: LOPAC Validation Assay (NLuc Reporter) (AID 720572;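 also: 0% = DMSO and 100% = positive control compound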)
Summary of the method: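 Neuronal cells with a Parkin promoter-driven FLuc/NLuc coincidence reporter were treated 24 h at 37 C in 7-point dose response (LOPAC). NLuc luminescence read after FLuc; signals normalized to DMSO and positive control (100%).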

[14] = qHTS for Activators of Parkin Expression: LOPAC Validation Assay (FLuc Reporter) (AID 720573;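 also: 0% = DMSO and 100% = positive control compounds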)
Summary of the method: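 Neuronal cell line stably expressing FLuc/NLuc coincidence reporter under the Parkin promoter, 1,500 cells/well, dosed 24 h after seeding in 7-point series for 24 h at 37 C. FLuc luminescence read; normalized to DMSO and positive control (100%).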

[15] = target: T1, Hexokinase-4 (Homo sapiens) + Glucokinase regulatory protein (Homo sapiens); assay: qHTS assay for inhibitors of recombinant human GCK-GKRP interaction: ADP-Glo assay (AID 743206);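 also: plate controls were DMSO plus enzyme for no effect and no enzyme for full effect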
Summary of the method: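 GST-GCK and FLAG-GKRP (15 nM each in the dispensed mix, with 2 uM S6P) react with 0.4 mM ATP and 5 mM glucose (final) in Hepes pH 7.6 for 60 min at room temperature. ADP is measured by ADP-Glo luminescence.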

[16] = target: T1, Hexokinase-4 (Homo sapiens) + Glucokinase regulatory protein (Homo sapiens); assay: qHTS assay for inhibitors of recombinant human GCK-GKRP interaction: HTRF assay (AID 743207);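 also: 0% = DMSO with GCK present and -100% = DMSO wells lacking GCK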
Summary of the method: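 HTRF binding of 5 nM GST-GCK and 5 nM FLAG-GKRP with 2 uM S6P in pH 7.1 Hepes buffer (MgCl2, KCl, DTT, Tween 20, BSA). Anti-FLAG XL665 and anti-GST donor added, 60 min at room temperature; 665/615 nm read, normalized to with- and without-GCK controls.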

Sequence of Arylsulfatase A (Homo sapiens) (P15289 whole entry, looked up): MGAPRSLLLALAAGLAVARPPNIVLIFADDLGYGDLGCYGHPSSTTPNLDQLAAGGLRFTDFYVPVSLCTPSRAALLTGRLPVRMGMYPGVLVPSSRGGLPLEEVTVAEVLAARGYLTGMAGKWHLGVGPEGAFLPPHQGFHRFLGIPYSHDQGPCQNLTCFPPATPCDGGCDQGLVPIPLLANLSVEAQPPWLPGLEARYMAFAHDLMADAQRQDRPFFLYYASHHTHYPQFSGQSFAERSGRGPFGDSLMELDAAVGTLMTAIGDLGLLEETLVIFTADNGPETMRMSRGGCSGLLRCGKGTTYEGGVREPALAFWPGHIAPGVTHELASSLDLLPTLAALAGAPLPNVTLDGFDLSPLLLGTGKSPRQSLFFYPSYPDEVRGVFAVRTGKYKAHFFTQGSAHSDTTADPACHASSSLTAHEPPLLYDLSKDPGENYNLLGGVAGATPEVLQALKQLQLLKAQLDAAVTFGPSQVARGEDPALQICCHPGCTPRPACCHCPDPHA
T1 sequence (P35557 whole entry, looked up): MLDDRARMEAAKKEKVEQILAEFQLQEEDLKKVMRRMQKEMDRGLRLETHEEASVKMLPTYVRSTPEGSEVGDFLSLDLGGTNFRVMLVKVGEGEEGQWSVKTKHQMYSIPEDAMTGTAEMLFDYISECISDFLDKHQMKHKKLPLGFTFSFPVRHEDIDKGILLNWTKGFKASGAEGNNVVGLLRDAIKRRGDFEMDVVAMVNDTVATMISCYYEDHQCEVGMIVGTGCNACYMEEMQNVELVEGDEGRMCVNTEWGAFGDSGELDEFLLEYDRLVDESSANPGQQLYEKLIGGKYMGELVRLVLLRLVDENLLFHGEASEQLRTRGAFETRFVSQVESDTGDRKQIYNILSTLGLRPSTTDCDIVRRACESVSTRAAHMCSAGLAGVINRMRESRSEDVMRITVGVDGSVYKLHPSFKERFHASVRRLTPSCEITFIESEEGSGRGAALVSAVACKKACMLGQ
T1 sequence (Q14397 whole entry, looked up): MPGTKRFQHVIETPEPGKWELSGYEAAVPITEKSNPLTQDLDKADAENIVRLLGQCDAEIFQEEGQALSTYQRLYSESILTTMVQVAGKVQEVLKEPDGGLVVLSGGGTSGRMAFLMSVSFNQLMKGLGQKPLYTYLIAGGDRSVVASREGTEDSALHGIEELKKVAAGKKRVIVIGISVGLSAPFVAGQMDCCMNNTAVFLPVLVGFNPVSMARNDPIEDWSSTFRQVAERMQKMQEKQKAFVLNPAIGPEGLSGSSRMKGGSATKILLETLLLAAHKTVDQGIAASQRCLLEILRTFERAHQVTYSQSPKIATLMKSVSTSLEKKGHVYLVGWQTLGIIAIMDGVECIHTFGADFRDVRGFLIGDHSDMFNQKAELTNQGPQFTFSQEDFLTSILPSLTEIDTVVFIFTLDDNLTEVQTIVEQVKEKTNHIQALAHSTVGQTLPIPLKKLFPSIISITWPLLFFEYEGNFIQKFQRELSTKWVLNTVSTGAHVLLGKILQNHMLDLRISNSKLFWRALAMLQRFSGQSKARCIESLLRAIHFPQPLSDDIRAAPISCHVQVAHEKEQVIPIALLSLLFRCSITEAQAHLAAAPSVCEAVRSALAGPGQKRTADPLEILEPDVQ

Oc1ccc(Cl)cc1Cc1ccccc1
inactive: Potency [1] | max response [2] 1.75% and 7.8% | max response [3] -3.88% and -14.6% | max response [4] -10.2% and -5.38% | Potency [5]

O=NN(CCCl)C(=O)NCCCl
95.8%: parasite growth, % of DMSO control [7]
102%: parasite growth remaining, % of DMSO control (lower = more inhibition) [8]
83.1%: growth, % of control [10]
150%: parasite growth, % of control (lower = inhibition) [9]
inactive: Potency [6]

COc1ccc(Cc2nccc3cc(OC)c(OC)cc23)cc1OC
inactive: Potency [6] | outcome [11] | max response [3] 8.87% and -8.15%

CC(=O)[C@H]1CC[C@H]2[C@@H]3CC[C@H]4C[C@](C)(O)CC[C@]4(C)[C@H]3CC[C@]12C
inactive: outcome [12] | outcome [13] | outcome [14] | outcome [11] | outcome [15] | outcome [16] | max response [3] -7.05% and 9.26%

O=c1[nH]c2ccccc2n1C1CCN(CCCC(c2ccc(F)cc2)c2ccc(F)cc2)CC1
active: Potency [2] 50.1 µM | Potency [4] 50.1 µM
inactive: Potency [6] | Potency [1] | outcome [11] | outcome [15] | outcome [16]

Cc1cccc(C)c1NC1=NCCCS1
inactive: outcome [12] | outcome [13] | outcome [14] | outcome [11] | outcome [15] | outcome [16] | max response [3] 0.533% and 4.4%

CCC1(C2=NCCN2)Cc2ccccc2O1 (configuration not stated)
inactive: Potency [6] | outcome [12] | outcome [13] | outcome [14] | outcome [11] | outcome [15] | outcome [16] | max response [3] -5.65% and 15.9%

OCCOc1ccccc1
inactive: Potency [1] | max response [2] -0.196% and 2.04% and -9.12% | max response [3] 3.27% and 3.36% | max response [4] -3.53% and -2.57% and -13.5% | Potency [5]

CCOP(=S)(OCC)Oc1cc(C)nc(C(C)C)n1
inactive: Potency [1] | max response [2] 0.528% and 11.7% | max response [3] 18.9% | max response [4] 0.702% and -4.39% | Potency [5]

CC(C)=CCOc1c2occc2cc2ccc(=O)oc12
inactive: Potency [6] | outcome [12] | outcome [13] | outcome [14] | outcome [11] | outcome [15] | outcome [16] | max response [3] -4.41% and 18.6%

Cc1cccc(C)c1NC(=O)CN1CCCC1=O
101%: parasite growth, % of DMSO control [7]
inactive: Potency [6] | outcome [12] | outcome [13] | outcome [14] | outcome [11] | outcome [15] | outcome [16] | max response [3] 12.6%
89.5%: growth, % of control [10]
99.6%: parasite growth remaining, % of DMSO control (lower = more inhibition) [8]
129%: parasite growth, % of control (lower = inhibition) [9]
